Assay outcomes deposited in PubChem by National Center for Advancing Translational Sciences (NCATS).
Most compounds without a hit are left out; they make up all but 2.4% or so of the library.
D2 ag-1: agonists of human D2 dopamine receptor (beta-arrestin); DiscoveRx PathHunter D2 beta-arrestin, luminescence, 90 min; 100% = 57 uM dopamine signal; P14416; 360,000 tested, 0.084% active; activation, % (concentration not given with the values); in the data active means activation above about 40%; inconclusive means between about 15% and that limit
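Agonist mode: compounds alone added to overnight-plated D2 PathHunter cells for 90 min at 37 C, with 57 uM final dopamine (EC100) defining full response. Beta-arrestin recruitment detected by chemiluminescent reagent, read after 1 h at ambient temperature.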
D2 ag-2: activates the human D2 dopamine receptor | activation, % at 2 µM | AID 485358 | P14416 | HEK293 T-REx D2 cells, calcium flux agonist mode | 340,000 tested, 0.53% active;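 active means activation over 3 SD above normal in the single-dose calcium agonist read, cut at about 30% in these data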
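In this primary screen, compounds producing a positive calcium signal within 180 s of addition to tetracycline-induced, force-coupled HEK293 Trex D2 cells are flagged; cells are dye-loaded with a no-wash calcium kit beforehand.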
D2 PAM-1: human D2 receptor positive allosteric modulation; AID 624464; potentiation, % (concentration not given with the values); 360,000 tested, 0.23% active; P14416; DiscoveRx D2 beta-arrestin cells, luminescence, 90 min; 100% = 57 uM dopamine signal; in the data active means potentiation above about 50%; inconclusive means mostly about 30% to 49%
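PathHunter beta-arrestin assay in DiscoveRx D2 cells. Compounds were added with an EC20 of dopamine (50 nM final) for 90 min at 37 deg C. Luminescence was read 1 h after detection reagent, with 57 uM dopamine as the EC100 control.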
D2 antag: D2 dopamine receptor (human) antagonism | P14416 | HEK293 TREx D2 cells, calcium flux, dopamine EC80 | inhibition, % at 10 µM | 340,000 tested, 2% active; in the data active means inhibition above about 30%; inactive means below that, where a call was filed
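Calcium flux kinetic readout in an inducible HEK293 TREx D2 line plated overnight at 30 C. After 180 s compound exposure, an EC80 dopamine challenge follows with another 180 s kinetic read to detect antagonism.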
D2 PAM-2: D2 dopamine receptor (human) potentiation; P14416; potentiation, % at 10 µM; AID 485347; 340,000 tested, 0.34% active; HEK293 T-REx D2, calcium flux, EC20 dopamine potentiation;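 active means potentiation over 3 SD above the plate norm, cut at about 30% in these data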
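Tetracycline-induced HEK293 T-REx cells force-coupled to calcium signalling expressed D2; compounds were pin-added after a 10 s baseline, read kinetically 180 s, then an EC20 dopamine challenge followed with a further 180 s calcium read.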
D3 ag: D3 receptor agonism confirmed, beta-arrestin readout | shares compounds with D2 ag-2 | DiscoveRx D3 beta-arrestin cells, luminescence, 90 min | Potency, µM (top dose mostly 76.9 µM), most hits filed as activators | 2,300 tested, 4% active; further: nearly all actives have a fitted effect of over 70% in size
Target sequence (P35462 whole entry, looked up): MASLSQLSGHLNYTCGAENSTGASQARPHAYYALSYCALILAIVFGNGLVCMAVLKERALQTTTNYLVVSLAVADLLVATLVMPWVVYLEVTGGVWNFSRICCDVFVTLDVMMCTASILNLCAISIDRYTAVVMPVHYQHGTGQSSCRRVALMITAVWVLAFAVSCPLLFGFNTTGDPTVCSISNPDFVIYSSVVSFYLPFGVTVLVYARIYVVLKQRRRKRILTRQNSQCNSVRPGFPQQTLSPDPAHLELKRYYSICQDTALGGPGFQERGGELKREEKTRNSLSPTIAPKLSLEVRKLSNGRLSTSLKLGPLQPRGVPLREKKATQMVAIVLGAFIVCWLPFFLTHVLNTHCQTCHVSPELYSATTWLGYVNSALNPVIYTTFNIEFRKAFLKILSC
D2 ag-3: counter-screen for D3 agonists: human D2 dopamine receptor agonism; DiscoveRx PathHunter D2 beta-arrestin, luminescence, 90 min; response scale: percent relative to full dopamine signal; 2,300 tested, 5.9% active; Potency, µM (series often up to 76.9 µM), most hits filed as activators; shares compounds with D2 ag-2; further: nearly all actives have a fitted effect of over 70% in size
Of the large screens only hits and unclear results are named; the others gave an inactive call (follow-up assays come after a bar, where shown). Unless noted, the call rests on the fitted dose curve; in most records, active means well fitted activation curve with a large enough effect; inconclusive means small, poorly fitted or top-dose-only effect; inactive means flat fitted curve, though single readings scatter.

CCCCn1ccc(O)c(Cc2ccc(F)cc2)c1=O	none
Clc1nnc(NN=C2CCCC2)c2ccccc12	D2 ag-2 61.4 | D3 ag inactive | D2 ag-3 inactive
COC(=O)c1ccc(OCC(O)CN2CCN(C(=O)c3ccco3)CC2)cc1 (configuration not stated)	D2 ag-1 inconclusive
COc1c(OC2OC(C(=O)O)C(O)C(O)C2O)cc(O)c2c(=O)cc(-c3ccccc3)oc12 (configuration not stated)	none
COCCCNCCCCOc1ccc(C)cc1[N+](=O)[O-]	none (no result: D2 ag-2, D2 antag, D2 PAM-2)
Cc1ccc(C(=O)N2CCN(C34CC5CC(CC(C5)C3)C4)CC2)o1	none (no result: D2 ag-2, D2 antag, D2 PAM-2) | D3 ag inactive | D2 ag-3 inactive
Cc1cccc(CSc2nnc([C@@H]3CCCN3C(=O)OC(C)(C)C)o2)c1	D2 antag 36 | D3 ag inactive | D2 ag-3 inactive
COC(=O)c1[nH]c2cccc(OC)c2c1NC(=O)CCN1CCN(c2ccccc2OC)CC1	D2 ag-2 53, D2 antag 83 | D3 ag inactive | D2 ag-3 inactive
COC(=O)c1ccc(OCC(O)CN2CCN(C(=O)c3ccco3)CC2)c(OC)c1 (configuration not stated)	D2 ag-2 63.7 | D3 ag inactive | D2 ag-3 inconclusive
Cc1ccc(CN2CCN(C(=O)CC(C)C)CC2)cc1	none (no result: D2 ag-2, D2 antag, D2 PAM-2) | D3 ag inactive | D2 ag-3 inactive
O=C(c1cccs1)N1CCN(Cc2cn[nH]c2-c2ccc(F)cc2F)CC1	D2 ag-1 inconclusive, D2 ag-2 80.3, D2 antag 52.9 | D3 ag inconclusive | D2 ag-3 inconclusive
CN1CCN(CCC(=O)N/N=C/c2ccccc2F)CC1	none
CCc1ccc(NC(=O)NNC(=O)CCc2ccccc2)cc1	none
O=C(Nc1ccccc1)c1nc[nH]c1C(=O)NCc1ccccc1	none | D3 ag inactive | D2 ag-3 inactive
CCc1ccc(CN2CCN(C(=O)c3ccco3)CC2)cc1	D2 ag-1 78.3, D2 ag-2 79.7, D2 PAM-1 inconclusive, D2 antag 83.3 | D3 ag 5.62µM | D2 ag-3 14.1µM
CC(C)CNC(=O)CN(C1CCCCC1)S(=O)(=O)c1ccccc1	none | D3 ag inactive | D2 ag-3 inactive
CC(Oc1cc2oc(=O)cc(-c3ccccc3)c2cc1Cl)C(=O)NCC1CCC(C(=O)O)CC1 (configuration not stated)	D2 ag-2 43.1, D2 antag 43.2 | D3 ag inactive | D2 ag-3 inactive
CC(=O)N1CCN(C(=O)COC(=O)COc2c(C)cc(C)cc2C)CC1	none | D3 ag inactive | D2 ag-3 inactive
COc1ccc(N=C(N)SCc2ccccn2)cc1	D2 ag-2 33, D2 antag 45 | D3 ag inactive | D2 ag-3 inactive
CCOC(=O)N1CCC(c2nc(C)sc2C(=O)O)CC1	none
Nc1ncnc2c1ncn2C1OC(C(=O)NC2CC2)C(O)C1O (configuration not stated)	none | D3 ag inactive | D2 ag-3 inactive
C/C(=N\Nc1nc(C(C)(C)C)cs1)c1ccccc1	none
COc1ccc(C2CC(=O)C=C(O)C2)cc1 (configuration not stated)	D2 ag-2 53 | D3 ag inactive | D2 ag-3 inactive
O=S(=O)(c1ccc(NC(=S)N/N=C/c2c3ccccc3cc3ccccc23)cc1)N1CCOCC1	none | D3 ag inactive | D2 ag-3 inactive
S=C1NC2(CCS1)Oc1ccccc1C1CC(c3ccccc3)=NN12 (configuration not stated)	none (no result: D2 ag-1, D2 PAM-1)
O=C(CCNC(=O)c1ccccc1)NC1CCCc2ccccc21 (configuration not stated)	none (no result: D2 ag-2)
O=C(O)CCc1ccc(-c2ccc(Cl)cc2)n1CC(=O)O	none
COc1ccccc1Oc1ccc(S(=O)(=O)N2CCOCC2)cc1S(=O)(=O)N1CCOCC1	D2 ag-2 44.3 | D3 ag inactive | D2 ag-3 inactive
O=C(/C=C/c1ccccc1)NCC(=O)N/N=C/c1cccs1	D2 ag-2 43.1 | D3 ag inactive | D2 ag-3 inactive
CCOC1CCc2c(C)nc(N)nc2S1 (configuration not stated)	none
Cc1ccc(NC(=O)CN(C)C(=O)c2cc(C)on2)cc1	none
O=C(c1ccco1)N1CCN(Cc2cccc(F)c2)CC1	D2 ag-1 59.5, D2 ag-2 87.6, D2 antag 84.3 | D3 ag inconclusive | D2 ag-3 20µM
COc1ccccc1/C=N/NC(=O)c1ccc(CN2C(=O)c3cccc4cccc2c34)cc1	none | D3 ag inactive | D2 ag-3 inactive
COc1ccc(CCNC(=O)c2cc(C3CC3)on2)cc1OC	none | D3 ag inactive | D2 ag-3 inactive
COc1cc(C2C(C#N)=C(N)Oc3cc4c(cc32)OCO4)cc(OC)c1OC (configuration not stated)	none
O=C(c1ccc(S(=O)(=O)NCC2CCCO2)cc1)N1CCN(c2ccccc2)CC1 (configuration not stated)	none
O=C(O)CNC(=O)c1ccccc1Br	D2 antag 40 | D3 ag inactive | D2 ag-3 inactive
COc1cc(CN2CCN(c3ccccc3F)CC2)cc(OC)c1O	D2 ag-1 inconclusive, D2 ag-2 60, D2 antag 70 | D3 ag inconclusive | D2 ag-3 inconclusive
COC(=O)C1C2C=CC3(CN(Cc4cccs4)C(=O)C13)O2 (configuration not stated)	none
COc1ccccc1N1CCN(C(=O)c2cc3c(s2)CCCCC3)CC1	none (no result: D2 ag-2, D2 antag, D2 PAM-2)
Cc1ccc(NC(=O)Cn2nnc(-c3ccccc3-n3cnnn3)n2)c(C)c1	none (no result: D2 ag-2, D2 antag)
Cc1ccccc1C(=O)Nc1nnc(SC(C)C)s1	none | D3 ag inactive | D2 ag-3 inactive
Cc1cc(C)c(NC(=O)COC(=O)C2=COCCO2)c(C)c1	none (no result: D2 ag-2, D2 antag, D2 PAM-2)
O=C(CCCC(=O)NCc1ccccc1)NCc1ccccc1	none
C/C(=N\O)c1ccco1	none | D3 ag inactive | D2 ag-3 inactive
COc1ccc([C@H]2CC(=O)C=C(c3ccc(OC)cc3OC)C2)cc1	none | D3 ag inactive | D2 ag-3 inactive
O=C(NCc1ccccc1C(F)(F)F)C1CC(c2cc(C(F)(F)F)cc(C(F)(F)F)c2)=NO1 (configuration not stated)	none
O=C(c1ccco1)N1CCN(CC(O)COc2ccc(Br)cc2)CC1 (configuration not stated)	D2 ag-2 76.2, D2 antag 77.2 | D3 ag inconclusive | D2 ag-3 inconclusive
